Here are results for ten compounds from PubChem BioAssay (NCATS).

Inconclusive results are not listed. Calls of active or inactive are those of the source. Calls follow the shape of the dose curve; as a rule, active = well fitted inhibition curve with a large enough effect; inconclusive = small, poorly fitted or top-dose-only effect; inactive = flat fitted curve, though single readings scatter.

Assay in all cases: qHTS profiling for inhibitors of Plasmodium falciparum proliferation (AID 504749); also: nearly all actives have a fitted effect of over 60% in size
Conditions in all cases: P. falciparum in erythrocytes, SYBR Green DNA, 72 h; series mostly up to 28.7 µM
(qHTS replaces the single test concentration by a dilution series.)

Test [1] has as its system ATS95. A digest of the protocol:
(§1)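 Readout was DNA-dye fluorescence from lysed cultures, ex 485/em 535 nm. Parasitized red cells had grown 72 h with compound; data scaled between 0.29 uM artemisinin and DMSO wells and corrected using vehicle-only plates.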

For test [2], the system named is C2A. A digest of the protocol: as §1
Test [3] deals with CP185. The procedure, abridged: as §1
In test [4] the test system is CP191. The procedure, abridged:
as §1

Test [5] relates to CP192. A digest of the protocol:
as §1

Test [6] concerns CP194. The procedure, abridged: as §1
Test [7] has as its system CP201. A digest of the protocol: as §1
Test [8] relates to CP203. A digest of the protocol:
as §1

Test [9] concerns CP211. A digest of the protocol: as §1
The test system of test [10] is CP215. A digest of the protocol: as §1
Test [11] concerns CP217. The procedure, abridged:
as §1

Test [12] deals with CP238. The procedure, abridged: as §1
In test [13] the test system is CP247. A digest of the protocol: as §1
The test system of test [14] is CP250. A digest of the protocol: as §1
Test [15] has as its system CP252. The procedure, abridged:
as §1

Test [16] has as its system CP256. A digest of the protocol: as §1
In test [17] the test system is CP262. The procedure, abridged: as §1
Test [18] relates to CP265. The procedure, abridged: as §1
Test [19] has as its system CP237. A digest of the protocol:
as §1

Test [20] has as its system CP260. The procedure, abridged: as §1
Potency is read from the fitted curve at half-maximal effect.

Consider `CC(C)NCC(O)COc1ccccc1-n1cccc1` (configuration not stated), for which the Potency entry in test [1], in test [2], in test [3], in [4], in [5] and in test [6] was “inactive” in each case. In addition, the Potency entry in [7], in test [8], in [9], in [10], in test [11] and in test [12] was “inactive” throughout. Moreover, the Potency result in test [13], in test [14], in test [15], in test [16], in test [17] and in test [18] was “inactive” in each case.

For `Cc1ncc(COP(=O)(O)O)c(CN)c1O`, the Potency result in [1], in test [2], in test [3], in test [4], in test [5] and in [6] was “inactive” each time. Moreover, the Potency result in [7], in test [8], in test [9], in test [10], in [11] and in [19] was “inactive” throughout. Moreover, the Potency entry in [12], in [14], in test [15], in test [16], in [20] and in test [17] was “inactive” in each case. Further, the Potency result in [18] was “inactive”.

For `CCCCC[C@H](O)/C=C/[C@H]1[C@H](O)CC(=O)[C@@H]1C/C=C\CCCC(=O)O`, the Potency result in test [1], in test [2], in test [3], in test [4], in test [5] and in [6] was “inactive” in each case. Further, the Potency result in [7], in test [8], in [9], in test [10], in [11] and in test [19] was “inactive” each time. Also, the Potency result in test [12], in [13], in [14], in [15], in [16] and in [17] was “inactive” in each case. The Potency entry in test [18] is “inactive”.

Turning to `CN(C)CCCSc1ccccc1NC(=O)/C=C/c1ccccc1`, the Potency entry in test [1], in test [2], in test [3], in test [4], in test [5] and in [6] was “inactive” in each case. For the same compound, the Potency entry in test [7], in test [8], in test [9], in test [10], in test [11] and in test [12] was “inactive” in each case. For the same compound, the Potency entry in test [13], in [14], in test [15], in [16], in test [20] and in test [17] was “inactive” in each case. In addition, the Potency result in [18] is “inactive”.

With `Cc1ncc[nH]1`, the Potency result in [1], in test [2], in test [3], in [4], in [5] and in test [6] was “inactive” in each case. For the same compound, the Potency entry in [7], in test [8], in test [9], in test [11], in test [19] and in test [12] was “inactive” throughout. The Potency result in test [13], in test [14], in test [15], in [16], in test [20] and in [17] was “inactive” throughout. Besides, the Potency result in [18] was “inactive”.

For the compound `CC(C)=CCC/C(C)=C/C=C/C(C)=C/C=C/C(C)=C/C=C/C=C(C)/C=C/C=C(C)/C=C/C=C(\C)CCC=C(C)C`, the Potency result in test [1], in test [2], in test [3], in test [5], in test [6] and in test [7] was “inactive” each time. The Potency result in test [8], in [9], in [10], in test [11], in test [12] and in [13] was “inactive” each time. Further, the Potency entry in test [14], in test [15], in test [16], in [20], in [17] and in test [18] was “inactive” in each case.

Consider `O=C1NCCN1c1ncc([N+](=O)[O-])s1`, for which the Potency entry in test [1], in [2], in test [3], in test [4], in [5] and in test [6] was “inactive” throughout. The Potency entry in test [8], in test [9], in test [10], in [11], in test [19] and in [12] was “inactive” in each case. Besides, the Potency result in test [13], in test [14], in test [15], in test [16], in test [20] and in [17] was “inactive” each time. Besides, the Potency result in test [18] is “inactive”.

As to `O=C(OC1C[C@@H]2CC3C[C@H](C1)N2CC3=O)c1c[nH]c2ccccc12` (some centres not stated), the Potency entry in [1], in test [2], in test [3], in test [4], in test [5] and in [6] was “inactive” throughout. Moreover, the Potency entry in test [7], in [8], in test [10], in test [11], in [19] and in test [12] was “inactive” throughout. The Potency result in [13], in [14], in [15], in test [16], in test [20] and in test [17] was “inactive” in each case. For the same compound, in test [18], the Potency entry was “inactive”.

On to `C#C[C@]1(O)CC[C@@H]2[C@H]3CCC4=CC(=O)CC[C@H]4[C@H]3C(=C)C[C@@]21CC`, for which the Potency entry in test [1], in test [2], in test [3], in test [12], in test [14] and in test [15] was “inactive” each time. Moreover, the Potency entry in test [20], in test [17] and in [18] was “inactive” each time. Moreover, the Potency was 379 nM (active) in [5]; 536 nM (active) in test [6]; 478 nM (active) in test [7]; 478 nM (active) in [9]; 478 nM (active) in test [10].

Take `Oc1cccc(O)c1O`: the Potency entry in [1], in test [2], in test [3], in test [11], in test [12] and in test [14] was “inactive” each time. In addition, the Potency result in test [15] and in test [16] was “inactive” in each case.
